The values that follow come from PubChem BioAssay (EPA / NIEHS).

A short description of assay [1]: ATG_NFI_CIS: Attagene CIS-FACTORIAL HepG2 Assay for human Nuclear Factor I (NFI) (AID 2282989). Conditions: HepG2 cis-regulatory reporter, NFI response element transcription; actives raise or lower the signal. In a few lines: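 Read-out: reporter mRNA via RT-PCR plus capillary electrophoresis with fluorescence detection. Transiently transfected HepG2 (endogenous TF activity on cis promoters), 24 h compound exposure; gain or loss of signal fitted against DMSO.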

The target in assay [2] is Myc proto-oncogene protein (Homo sapiens) (UniProt P01106). As to the kind of experiment: ATG_Myc_CIS: Attagene CIS-FACTORIAL HepG2 Assay for human Myelocytomatosis (Myc) Proto-Oncogene Transcription Factor (AID 2282990). Conditions: HepG2, Attagene cis-reporter transcription factor activity; actives raise or lower the signal. In a few lines: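 Transiently transfected HepG2 cells bearing cis-promoter reporter units for endogenous transcription factors; 24 h exposure. Reporter mRNA measured by RT-PCR, 6-FAM primer extension, HpaI cut and capillary electrophoresis; bidirectional fit relative to DMSO.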
Sequence of Myc proto-oncogene protein (Homo sapiens) (P01106 whole entry, looked up): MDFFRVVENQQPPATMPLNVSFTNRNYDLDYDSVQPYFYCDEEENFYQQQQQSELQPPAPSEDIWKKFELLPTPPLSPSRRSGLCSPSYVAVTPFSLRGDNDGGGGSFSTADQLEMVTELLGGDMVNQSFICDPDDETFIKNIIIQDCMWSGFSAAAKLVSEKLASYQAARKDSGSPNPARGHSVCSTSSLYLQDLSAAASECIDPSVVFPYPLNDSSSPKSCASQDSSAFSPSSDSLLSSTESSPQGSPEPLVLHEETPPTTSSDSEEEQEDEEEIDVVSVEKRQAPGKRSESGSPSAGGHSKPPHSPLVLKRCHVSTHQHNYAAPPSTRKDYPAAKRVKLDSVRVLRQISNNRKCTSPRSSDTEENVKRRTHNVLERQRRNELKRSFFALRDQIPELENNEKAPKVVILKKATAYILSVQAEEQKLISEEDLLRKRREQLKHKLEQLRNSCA

Assay [3] is described as follows: ATG_NF_kB_CIS: Attagene CIS-FACTORIAL HepG2 Assay for human Nuclear Factor Kappa B (NF-kB) (AID 2282991). Conditions: HepG2 Attagene cis-factorial NF-kB reporter mRNA; actives raise or lower the signal. In a few lines: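 Read-out: reporter transcript levels quantified by RT-PCR plus capillary electrophoresis of 6-FAM-labelled, HpaI-cut fragments. Transfected HepG2 cells, 24 h compound exposure, endogenous NF-kB-driven cis element; gain or loss scored versus DMSO.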

Assay [4] in a line: ATG_NRF2_ARE_CIS: Attagene CIS-FACTORIAL HepG2 Assay for human Nuclear Factor Erythroid 2 Related Factor 2 (NFR2) response to Antioxidant Response Elements (ARE) (AID 2282992).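 As to AC50: reporter mRNA level measured by RT-PCR and capillary electrophoresis fluorescence.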 Conditions: HepG2 Attagene ARE/NRF2 reporter, transcription factor activity; actives raise or lower the signal. In a few lines: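 Endogenous transcription factor activity in human liver HepG2 cells is tracked via a cis-element-driven reporter within a multiplexed set. mRNA induction is read by RT-PCR and capillary electrophoresis after 24 h, with DMSO as baseline.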

Assay [5] is described as follows: ATG_Oct_MLP_CIS: Attagene CIS-FACTORIAL HepG2 Assay for human Octamer-Binding Transcription Factor (Oct) (AID 2282993). Conditions: HepG2 Attagene cis-factorial Oct reporter, mRNA; actives raise or lower the signal. In a few lines:
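Read-out: reporter mRNA via RT-PCR plus capillary electrophoresis of 6-FAM-labelled fragments. Transiently transfected HepG2, 24 h exposure, endogenous TF activity on cis elements. Gain or loss of signal fitted relative to DMSO.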

In assay [6] the target is Cellular tumor antigen p53 (Homo sapiens) (UniProt P04637). As to the kind of experiment: ATG_p53_CIS: Attagene CIS-FACTORIAL HepG2 Assay for human p53 Transcription Factor (AID 2282994). Conditions: HepG2 p53 cis-element reporter, Attagene mRNA; actives raise or lower the signal. In short, it runs like this:
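Steps: transfect HepG2 with multiplexed cis reporter constructs; dose chemicals 24 h; extract RNA, reverse-transcribe, PCR-amplify reporter sequences; FAM-label, HpaI-digest, resolve fragments by CE. Activity fitted both directions relative to DMSO.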

The nature of assay [7]: BSK_3C_uPAR: BioMAP Diversity Plus: 3C Assay for Urokinase-type plasminogen activator receptor (uPAR) Biomarker Activity (AID 2282998). Conditions: BioMAP 3C HUVEC, uPAR biomarker ELISA; actives raise or lower the signal. In short, it runs like this:
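HUVEC primary cells; 24 h post-dose; uPAR by ELISA; gain or loss of signal fitted bidirectionally vs DMSO baseline.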
For orientation: ELISA stands for enzyme-linked immunosorbent assay.

The nature of assay [8]: BSK_3C_VCAM1: BioMAP Diversity Plus: 3C Assay for Vascular cell adhesion molecule 1 (VCAM1) Biomarker Activity (AID 2282999). Conditions: BioMAP 3C HUVEC, VCAM1 ELISA, cytokine-stimulated; actives raise or lower the signal. In a few lines: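 HUVEC primary cells, 24 h compound exposure; VCAM-1 by ELISA; gain/loss of signal fitted bidirectionally vs DMSO baseline.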
A short description of assay [9]: BSK_4H_Eotaxin3: BioMAP Diversity Plus: 4H Assay for Eotaxin 3 Biomarker Activity (AID 2283000). Conditions: primary human endothelial cells (HUVEC); actives raise or lower the signal. In short, it runs like this:
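Endothelial primary cells (human umbilical vein) exposed to compound for 24 h. ELISA detection of Eotaxin-3.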

Read-out in assay [10]: Intercellular Adhesion Molecule 1 (ICAM1), ICAM1 (gene 3383)
As to the kind of experiment: BSK_3C_ICAM1: BioMAP Diversity Plus: 3C Assay for Intercellular Adhesion Molecule 1 (ICAM1) Biomarker Activity (AID 2283003). Conditions: primary human endothelial cells (HUVEC); actives raise or lower the signal. In short, it runs like this:
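ELISA readout of ICAM1 in human umbilical vein endothelial cells in the 3C system, taken 24 h post-dose. Gain or loss of signal versus DMSO was fitted in both directions, with SRB total-protein staining run in parallel.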

Assay [11] concerns the target human Retinoic Acid Receptor beta (RARb), RARB (gene 5915) (UniProt P10826). As to the kind of experiment: ATG_RARb_TRANS: Attagene TRANS-FACTORIAL HepG2 Assay for human Retinoic Acid Receptor beta (AID 2283004; active = hit-call score of the fitted dose curve at least 0.9, where 1 is the maximum). In short, it runs like this:
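HepG2, transient MRTU transfection, NR–Gal4 chimera, 24 h treatment; RT-PCR plus CE fluorescence detection of reporter mRNA; gain of signal vs DMSO.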

In assay [12] the target is Retinoic acid receptor alpha (Homo sapiens) (UniProt P10276). As to the kind of experiment: ATG_RARa_TRANS: Attagene TRANS-FACTORIAL HepG2 Assay for human Retinoic Acid Receptor alpha (RARa) (AID 2283005; active = hit-call score of the fitted dose curve at least 0.9, where 1 is the maximum). In a few lines:
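HepG2 transiently transfected with multiplex GAL4-UAS reporter units including a human RARa–GAL4 chimera; 24 h compound exposure. Reporter mRNA quantified by RT-PCR, 6-FAM labeling and capillary electrophoresis; gain of signal versus DMSO.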

Assay [13] in a line: BSK_3C_Proliferation: Cell Proliferation Assessment in the BioMAP Diversity Plus: 3C Assay (AID 2283006).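 Also: potency may reflect either rise or fall in cell number versus DMSO.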 Conditions: primary human endothelial cells (HUVEC). In a few lines: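 Proliferation as total protein: sulforhodamine B (0.1%) stain of TCA-fixed subconfluent human umbilical vein endothelial cells, absorbance 560 nm, 48 h after dosing. Activity fitted in both directions against DMSO baseline.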

For assay [14], the target named is Peroxisome proliferator-activated receptor gamma (Homo sapiens) (UniProt P37231). As to the kind of experiment: ATG_PPARg_TRANS: Attagene TRANS-FACTORIAL HepG2 Assay for human Peroxisome Proliferator-activated Receptor-gamma (PPARg) (AID 2283007; active = hit-call score of the fitted dose curve at least 0.9, where 1 is the maximum). In short, it runs like this: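 Read-out: reporter mRNA induction, detected by fluorescence after RT-PCR and capillary electrophoresis. Transiently transfected human HepG2 liver cells carrying a chimeric NR-Gal4 construct were dosed for 24 h; activity was fitted upward relative to DMSO.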
Sequence of Peroxisome proliferator-activated receptor gamma (Homo sapiens) (P37231 whole entry, looked up, the tested form may be a part): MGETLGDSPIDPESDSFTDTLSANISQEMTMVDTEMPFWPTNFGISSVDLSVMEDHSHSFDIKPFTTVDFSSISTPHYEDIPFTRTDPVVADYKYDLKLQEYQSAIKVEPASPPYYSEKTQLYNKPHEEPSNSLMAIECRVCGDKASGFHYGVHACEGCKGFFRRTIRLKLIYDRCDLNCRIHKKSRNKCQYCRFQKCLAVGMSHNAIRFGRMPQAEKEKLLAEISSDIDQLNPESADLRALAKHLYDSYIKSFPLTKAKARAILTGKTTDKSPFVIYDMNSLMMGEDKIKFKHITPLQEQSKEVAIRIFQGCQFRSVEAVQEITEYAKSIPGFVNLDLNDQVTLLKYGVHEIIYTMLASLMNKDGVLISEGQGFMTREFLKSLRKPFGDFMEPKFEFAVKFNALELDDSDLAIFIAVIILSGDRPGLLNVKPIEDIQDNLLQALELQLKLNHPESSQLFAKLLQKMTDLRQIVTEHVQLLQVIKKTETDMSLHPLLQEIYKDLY

Assay [15] has as its target Nuclear receptor subfamily 1 group I member 2 (Homo sapiens) (UniProt O75469). As to the kind of experiment: ATG_PXR_TRANS: Attagene TRANS-FACTORIAL HepG2 Assay for human Pregnane X Receptor (PXR) (AID 2283008; active = hit-call score of the fitted dose curve at least 0.9, where 1 is the maximum). In a few lines:
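HepG2 transfected (FuGene 6) with GAL4-UAS reporter units + PXR-Gal4 chimera; dosed 24 h. Total RNA → oligo(dT) RT → PCR → 6-FAM primer extension → HpaI cut → CE. Gain-of-signal vs DMSO.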

Assay [16] addresses human Retinoic Acid Receptor gamma (RARg), RARG (gene 5916) (UniProt P13631). As to the kind of experiment: ATG_RARg_TRANS: Attagene TRANS-FACTORIAL HepG2 Assay for human Retinoic Acid Receptor gamma (RARg) (AID 2283009; active = hit-call score of the fitted dose curve at least 0.9, where 1 is the maximum). In short, it runs like this: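 Transactivation of exogenous RARg-Gal4 fusion measured as reporter transcript induction after 24 h in transfected HepG2 cells. RNA reverse-transcribed, amplified, fluorescently labeled and resolved by capillary electrophoresis; increase relative to DMSO.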

In assay [17] the target is human Peroxisome Proliferator-activated Receptor alpha (PPARa), PPARA (gene 5465) (UniProt Q07869). As to the kind of experiment: ATG_PPARa_TRANS: Attagene TRANS-FACTORIAL HepG2 Assay for human Peroxisome Proliferator-activated Receptor alpha (PPARa) (AID 2283001; active = hit-call score of the fitted dose curve at least 0.9, where 1 is the maximum). In short, it runs like this:
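HepG2, transient MRTU transfection, 24 h treatment. RT-PCR → FAM labelling → capillary electrophoresis. Fit vs DMSO, positive direction.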

The target of assay [18] is human Peroxisome Proliferator-activated Receptor delta (PPARd), PPARD (gene 5467) (UniProt Q03181). As to the kind of experiment: ATG_PPARd_TRANS: Attagene TRANS-FACTORIAL HepG2 Assay for human Peroxisome Proliferator-activated Receptor delta (PPARd) (AID 2283002; active = hit-call score of the fitted dose curve at least 0.9, where 1 is the maximum). In a few lines: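 HepG2 cells transiently transfected with GAL4-UAS multiplexed reporter units driven by exogenous chimeric NR-GAL4 proteins; 24 h compound exposure. Reporter mRNA measured by RT-PCR, 6-FAM primer extension, HpaI digestion and capillary electrophoresis; gain of signal fitted relative to DMSO.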
Sequence of human Peroxisome Proliferator-activated Receptor delta (PPARd), PPARD (gene 5467) (Q03181 whole entry, looked up, the tested form may be a part): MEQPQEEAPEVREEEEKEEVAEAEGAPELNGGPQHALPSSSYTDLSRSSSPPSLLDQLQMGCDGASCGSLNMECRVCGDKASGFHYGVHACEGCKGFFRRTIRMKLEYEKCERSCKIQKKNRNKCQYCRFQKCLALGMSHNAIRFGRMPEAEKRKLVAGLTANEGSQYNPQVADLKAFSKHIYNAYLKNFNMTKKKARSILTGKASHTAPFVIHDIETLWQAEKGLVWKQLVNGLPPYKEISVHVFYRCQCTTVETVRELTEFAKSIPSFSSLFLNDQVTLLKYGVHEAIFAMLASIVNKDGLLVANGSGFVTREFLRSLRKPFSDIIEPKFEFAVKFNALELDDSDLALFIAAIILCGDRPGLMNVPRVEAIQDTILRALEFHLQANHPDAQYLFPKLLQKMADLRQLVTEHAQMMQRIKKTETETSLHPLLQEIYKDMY

Assay [19] has as its target human RAR-related Orphan Receptor beta (RORb), RORB (gene 6096) (UniProt Q92753). As to the kind of experiment: ATG_RORb_TRANS: Attagene TRANS-FACTORIAL HepG2 Assay for human RAR-related Orphan Receptor beta (RORb) (AID 2283010; active = hit-call score of the fitted dose curve at least 0.9, where 1 is the maximum). In a few lines: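 Read-out is reporter mRNA induction, quantified by RT-PCR with fluorescent capillary electrophoresis, 24 h post-dose in transiently transfected HepG2 expressing exogenous NR-Gal4 chimera. Activity fitted upward versus DMSO.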

For assay [20], the target named is human RAR-related Orphan Receptor gamma (RORg), RORC (gene 6097) (UniProt P51449). As to the kind of experiment: ATG_RORg_TRANS: Attagene TRANS-FACTORIAL HepG2 Assay for human RAR-related Orphan Receptor gamma (RORg) (AID 2283011; active = hit-call score of the fitted dose curve at least 0.9, where 1 is the maximum). In a few lines:
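Activity is scored as increase in GAL4-UAS reporter mRNA over DMSO, detected by fluorescent RT-PCR and capillary electrophoresis in HepG2 cells transiently expressing a RORg-Gal4 chimera, 24 h after dosing.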

Records with an inconclusive call do not appear. The source made the active and inactive calls. The calls were made as follows, unless noted: active = hit-call score of the fitted dose curve at least 0.9, where 1 is the maximum; inactive = score below 0.9.

Sequence of human RAR-related Orphan Receptor beta (RORb), RORB (gene 6096) (Q92753 whole entry, looked up, the tested form may be a part): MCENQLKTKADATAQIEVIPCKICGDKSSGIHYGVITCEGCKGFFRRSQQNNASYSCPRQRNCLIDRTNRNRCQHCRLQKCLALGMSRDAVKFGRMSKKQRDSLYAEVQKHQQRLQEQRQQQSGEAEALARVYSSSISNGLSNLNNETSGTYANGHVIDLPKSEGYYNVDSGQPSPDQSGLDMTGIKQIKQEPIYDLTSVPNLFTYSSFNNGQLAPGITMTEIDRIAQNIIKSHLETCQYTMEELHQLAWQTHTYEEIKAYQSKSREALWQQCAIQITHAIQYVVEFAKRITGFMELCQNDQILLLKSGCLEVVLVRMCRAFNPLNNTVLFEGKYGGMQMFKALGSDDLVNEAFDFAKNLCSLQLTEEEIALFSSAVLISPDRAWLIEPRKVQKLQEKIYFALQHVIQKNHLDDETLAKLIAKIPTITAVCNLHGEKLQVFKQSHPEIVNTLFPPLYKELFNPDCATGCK
Sequence of Nuclear receptor subfamily 1 group I member 2 (Homo sapiens) (O75469 whole entry, looked up, the tested form may be a part): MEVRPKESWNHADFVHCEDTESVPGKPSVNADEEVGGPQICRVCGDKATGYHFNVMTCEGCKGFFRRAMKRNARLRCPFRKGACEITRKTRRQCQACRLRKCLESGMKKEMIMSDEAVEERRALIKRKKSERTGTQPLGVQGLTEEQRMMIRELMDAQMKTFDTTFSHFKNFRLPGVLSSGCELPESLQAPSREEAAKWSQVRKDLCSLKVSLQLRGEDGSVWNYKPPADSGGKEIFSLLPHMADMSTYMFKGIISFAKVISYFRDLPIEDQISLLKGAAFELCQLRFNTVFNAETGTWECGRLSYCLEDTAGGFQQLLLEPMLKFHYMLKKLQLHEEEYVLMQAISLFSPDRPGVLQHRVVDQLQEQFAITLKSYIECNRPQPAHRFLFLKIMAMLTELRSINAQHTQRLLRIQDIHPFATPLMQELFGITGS
Sequence of Retinoic acid receptor alpha (Homo sapiens) (P10276 whole entry, looked up, the tested form may be a part): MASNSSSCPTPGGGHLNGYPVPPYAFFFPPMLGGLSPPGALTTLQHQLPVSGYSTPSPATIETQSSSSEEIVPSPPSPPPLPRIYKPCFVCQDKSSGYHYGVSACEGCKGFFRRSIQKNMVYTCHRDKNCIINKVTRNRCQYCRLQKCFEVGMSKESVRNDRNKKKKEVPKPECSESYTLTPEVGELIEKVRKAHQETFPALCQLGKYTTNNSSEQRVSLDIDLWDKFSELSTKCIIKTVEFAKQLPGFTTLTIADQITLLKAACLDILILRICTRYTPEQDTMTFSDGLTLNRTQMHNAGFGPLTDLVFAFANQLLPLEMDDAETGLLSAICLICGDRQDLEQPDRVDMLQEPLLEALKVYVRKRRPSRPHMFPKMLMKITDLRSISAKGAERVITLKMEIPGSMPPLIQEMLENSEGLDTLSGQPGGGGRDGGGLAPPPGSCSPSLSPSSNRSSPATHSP
Sequence of human Retinoic Acid Receptor beta (RARb), RARB (gene 5915) (P10826 whole entry, looked up, the tested form may be a part): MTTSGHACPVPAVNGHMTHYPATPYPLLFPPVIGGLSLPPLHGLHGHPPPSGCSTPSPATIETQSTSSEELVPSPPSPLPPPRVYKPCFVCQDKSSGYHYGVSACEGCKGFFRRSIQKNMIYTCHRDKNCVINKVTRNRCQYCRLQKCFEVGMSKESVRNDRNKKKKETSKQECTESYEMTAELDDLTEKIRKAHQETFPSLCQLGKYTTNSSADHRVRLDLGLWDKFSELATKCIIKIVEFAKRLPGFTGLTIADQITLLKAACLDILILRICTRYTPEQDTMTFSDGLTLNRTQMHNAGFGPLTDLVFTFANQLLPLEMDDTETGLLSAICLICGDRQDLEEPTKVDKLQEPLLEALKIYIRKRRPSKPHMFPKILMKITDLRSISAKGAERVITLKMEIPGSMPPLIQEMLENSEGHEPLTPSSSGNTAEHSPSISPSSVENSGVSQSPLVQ
Sequence of Cellular tumor antigen p53 (Homo sapiens) (P04637 whole entry, looked up, the tested form may be a part): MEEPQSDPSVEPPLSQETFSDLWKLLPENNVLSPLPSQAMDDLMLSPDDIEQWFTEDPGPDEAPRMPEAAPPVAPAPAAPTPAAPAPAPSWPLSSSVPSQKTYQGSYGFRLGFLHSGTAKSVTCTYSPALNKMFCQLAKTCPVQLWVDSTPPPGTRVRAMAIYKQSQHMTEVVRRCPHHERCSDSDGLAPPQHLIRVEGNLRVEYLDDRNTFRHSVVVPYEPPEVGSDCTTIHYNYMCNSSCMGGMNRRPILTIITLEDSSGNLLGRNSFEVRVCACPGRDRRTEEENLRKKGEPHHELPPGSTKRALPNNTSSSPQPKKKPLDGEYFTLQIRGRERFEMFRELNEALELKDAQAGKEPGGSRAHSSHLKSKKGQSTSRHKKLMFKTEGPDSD
Sequence of human Retinoic Acid Receptor gamma (RARg), RARG (gene 5916) (P13631 whole entry, looked up, the tested form may be a part): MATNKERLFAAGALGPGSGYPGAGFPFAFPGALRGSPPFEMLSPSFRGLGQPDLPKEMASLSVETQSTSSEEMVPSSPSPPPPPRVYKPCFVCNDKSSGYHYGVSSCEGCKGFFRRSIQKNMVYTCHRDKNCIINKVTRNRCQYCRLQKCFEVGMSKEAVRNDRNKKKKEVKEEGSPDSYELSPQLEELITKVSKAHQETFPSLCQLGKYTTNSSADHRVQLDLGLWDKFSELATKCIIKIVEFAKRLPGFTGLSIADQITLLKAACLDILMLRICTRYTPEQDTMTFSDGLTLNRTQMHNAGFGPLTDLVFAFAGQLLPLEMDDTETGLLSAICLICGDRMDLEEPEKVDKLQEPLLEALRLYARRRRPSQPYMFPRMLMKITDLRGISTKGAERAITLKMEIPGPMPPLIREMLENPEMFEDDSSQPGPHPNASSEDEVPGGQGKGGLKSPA
Sequence of human Peroxisome Proliferator-activated Receptor alpha (PPARa), PPARA (gene 5465) (Q07869 whole entry, looked up): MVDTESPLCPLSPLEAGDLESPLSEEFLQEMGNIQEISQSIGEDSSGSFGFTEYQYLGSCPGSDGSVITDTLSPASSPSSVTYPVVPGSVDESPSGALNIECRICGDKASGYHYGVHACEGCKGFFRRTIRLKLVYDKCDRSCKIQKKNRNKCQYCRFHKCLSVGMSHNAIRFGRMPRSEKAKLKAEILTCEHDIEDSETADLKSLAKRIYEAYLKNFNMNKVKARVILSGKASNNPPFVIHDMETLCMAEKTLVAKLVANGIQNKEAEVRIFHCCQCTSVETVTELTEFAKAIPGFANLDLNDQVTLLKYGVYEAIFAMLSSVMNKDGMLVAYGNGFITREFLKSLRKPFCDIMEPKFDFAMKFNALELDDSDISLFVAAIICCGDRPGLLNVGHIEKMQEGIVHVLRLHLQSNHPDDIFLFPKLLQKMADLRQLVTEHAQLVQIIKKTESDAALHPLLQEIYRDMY

As to `C#CC1(O)CC[C@H]2[C@@H]3CCC4=CCCC[C@@H]4[C@H]3CC[C@@]21C` (some centres undefined), the call in assay [1], in assay [2], in assay [3], in [5], in [11] and in assay [12] was inactive. The compound was called inactive in [14] and in assay [16]. The AC50 (commonly the midpoint of the concentration-response curve, whichever way the signal moves) was 22 µM (active) in assay [4]; 33.4 µM (active) in assay [6]; 9.84 µM (active) in assay [7]; 10.4 µM (active) in assay [8]; 11.1 µM (active) in [9]; 10.7 µM (active) in assay [10]. Also, the AC50 in [13] is 11 µM (active); in assay [15] it was 2.14 µM (active).

Consider `CCCCCCCCCCCCCCCCCC#N`, for which the compound was called inactive in assay [1], in assay [2], in assay [3], in assay [4], in assay [5] and in [6]. Moreover, the call in assay [17], in assay [18], in [12], in assay [15], in [16] and in assay [19] was inactive. Also, the call in assay [20] was inactive.

Regarding `CCCCCC/C=C\CCCCCCCC(=O)O`, the outcome in assay [1], in assay [2], in [3], in assay [5], in [6] and in [17] was inactive. Besides, the result in assay [18], in assay [12] and in assay [19] was inactive. Further, the AC50 in [4] was 26.5 µM (active).

With `CCCC(C)CCC(C)=O` (centres undefined), the call in [1], in [2], in assay [3], in [4], in assay [5] and in assay [6] was inactive. Also, the compound was called inactive in [17], in assay [18], in assay [11], in assay [12], in assay [14] and in assay [15]. Also, the compound was called inactive in assay [16] and in [19].

On to `CC(C)C1=CC2=CC[C@@H]3[C@](C)(CCC[C@@]3(C)C(=O)O)[C@H]2CC1`, for which the call in assay [1], in [2], in assay [5], in [6], in assay [17] and in assay [11] was inactive. For the same compound, the compound was classed as inactive in assay [19]. Moreover, the AC50 in assay [3] was 157 µM (active); in assay [4] it was 19.8 µM (active); in [14] it was 43.9 µM (active); in [15] it was 1.55 µM (active).
